Reference: PubChem BioAssay AID1347074 (Center for Chemical Genomics, University of Michigan, 2019)
Out of some 47,000 compounds screened, about 2,800 (6%) were called active. The full list was thinned out, with actives kept by preference. Values without a mark were called inactive. Cut-off read from the data, not from the text of the source: active = z-score above about 3 (passing the limit was not always enough); inactive = the rest.

Target: Endoribonuclease Dicer (Homo sapiens) (UniProt Q9UPY3)
Sequence (Q9UPY3 whole entry, looked up): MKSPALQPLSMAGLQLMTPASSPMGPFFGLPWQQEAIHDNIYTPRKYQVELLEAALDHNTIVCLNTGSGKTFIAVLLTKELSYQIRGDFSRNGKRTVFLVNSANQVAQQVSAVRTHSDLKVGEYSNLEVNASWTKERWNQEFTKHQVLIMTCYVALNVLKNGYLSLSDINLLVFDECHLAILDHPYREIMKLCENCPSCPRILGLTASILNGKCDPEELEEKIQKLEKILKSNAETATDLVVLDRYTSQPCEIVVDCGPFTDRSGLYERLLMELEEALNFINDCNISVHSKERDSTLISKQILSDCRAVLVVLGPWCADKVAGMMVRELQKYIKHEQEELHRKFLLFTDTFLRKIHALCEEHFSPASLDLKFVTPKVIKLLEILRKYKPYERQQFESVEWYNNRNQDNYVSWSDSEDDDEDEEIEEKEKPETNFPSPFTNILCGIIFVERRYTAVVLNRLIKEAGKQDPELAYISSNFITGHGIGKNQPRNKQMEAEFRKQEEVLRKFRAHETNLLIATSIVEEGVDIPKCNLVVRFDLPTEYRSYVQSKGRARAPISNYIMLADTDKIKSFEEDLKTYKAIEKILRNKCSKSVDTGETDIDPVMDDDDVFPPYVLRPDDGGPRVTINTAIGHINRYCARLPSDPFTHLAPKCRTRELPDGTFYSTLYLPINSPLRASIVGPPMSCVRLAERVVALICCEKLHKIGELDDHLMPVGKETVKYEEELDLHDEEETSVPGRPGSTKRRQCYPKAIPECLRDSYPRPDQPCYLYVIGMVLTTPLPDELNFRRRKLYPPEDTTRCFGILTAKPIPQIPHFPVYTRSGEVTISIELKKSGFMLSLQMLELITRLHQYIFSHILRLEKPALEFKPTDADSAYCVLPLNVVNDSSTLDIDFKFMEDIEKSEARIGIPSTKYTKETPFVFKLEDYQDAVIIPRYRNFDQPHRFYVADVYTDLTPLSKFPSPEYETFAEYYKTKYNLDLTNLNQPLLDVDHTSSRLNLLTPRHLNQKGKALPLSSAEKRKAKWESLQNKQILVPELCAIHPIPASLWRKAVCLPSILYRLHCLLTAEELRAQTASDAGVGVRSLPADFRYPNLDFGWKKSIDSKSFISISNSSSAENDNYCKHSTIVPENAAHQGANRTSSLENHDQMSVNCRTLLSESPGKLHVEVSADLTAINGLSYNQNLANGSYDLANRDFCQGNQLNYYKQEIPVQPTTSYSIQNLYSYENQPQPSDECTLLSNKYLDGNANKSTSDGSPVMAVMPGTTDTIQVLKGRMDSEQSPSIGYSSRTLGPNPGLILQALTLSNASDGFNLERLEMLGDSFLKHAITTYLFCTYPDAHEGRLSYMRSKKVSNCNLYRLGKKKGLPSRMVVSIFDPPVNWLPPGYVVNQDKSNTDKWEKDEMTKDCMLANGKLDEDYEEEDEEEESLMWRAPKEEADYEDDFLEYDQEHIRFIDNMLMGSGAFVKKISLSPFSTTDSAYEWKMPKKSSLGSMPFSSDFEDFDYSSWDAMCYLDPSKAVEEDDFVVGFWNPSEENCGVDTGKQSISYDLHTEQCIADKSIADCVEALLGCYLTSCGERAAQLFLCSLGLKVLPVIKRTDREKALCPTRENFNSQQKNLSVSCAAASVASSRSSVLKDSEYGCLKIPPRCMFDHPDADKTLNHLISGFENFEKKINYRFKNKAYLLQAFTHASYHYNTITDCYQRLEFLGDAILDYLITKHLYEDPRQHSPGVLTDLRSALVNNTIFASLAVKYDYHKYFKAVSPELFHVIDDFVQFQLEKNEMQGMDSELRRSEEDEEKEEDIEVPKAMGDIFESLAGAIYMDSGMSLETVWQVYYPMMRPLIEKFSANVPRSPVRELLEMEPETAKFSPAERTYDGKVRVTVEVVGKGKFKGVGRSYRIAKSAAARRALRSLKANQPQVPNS
Experiment: Dicer cleavage of pre-miR-21 blockers – biochemical, cat-ELCCA, chemiluminescence, primary screen (AID 1347074);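 note: plate controls were vehicle for no effect and no enzyme for full effect; higher signal means more uncleaved substrate so more Dicer inhibition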
Settings: cat-ELCCA pre-miR-21 Dicer processing, at 25 µM, stronger effect = higher value

Point of comparison: `Cc1ccc2nc(CCC(=O)O)[nH]c2c1`, z-score 1.6. Against it:
- C=CCOc1ccc(C2c3c(oc4ccccc4c3=O)C(=O)N2c2nncs2)cc1 (stereo not given) — lower, -1.03
- CC(=O)Nc1cc(Sc2ccc(C)cc2)c(F)cc1[N+](=O)[O-] — lower, -0.55
- O=C(CSCc1c(F)cccc1Cl)NCc1ccc2c(c1)OCO2 — lower, 1.3
- O=[N+]([O-])c1ccc(CSc2nc3cc(Cl)c(F)cc3[nH]2)cc1 — lower, 0.13
- COc1cc(OC)cc(-c2nc3n(n2)C(c2cccc(OC)c2OC)C2=C(CCCC2=O)N3)c1 (stereo not given) — lower, -0.15
- COc1ccccc1C1=Nc2cccc3cccc(c23)N1 — lower, -0.3
- C=CCc1ccc(OCc2ccc(C(=O)OC)cc2)c(OC)c1 — lower, 0.92
- ONC(=Nc1cccc(Cl)c1)c1ccccc1 — lower, 0.78
- CCOC(=O)C1=C(C)NC2=C(C(=O)c3ccccc32)C1c1cccc(F)c1 (stereo not given) — lower, -1.25
- O=C(O)CCCC(=O)Nc1ccc2c(c1)OCCO2 — lower, -0.36
- Cc1ccc(C2Nc3nonc3NC3=C2C(=O)CC(C)(C)C3)cc1 (stereo not given) — lower, -0.08
- Cc1cc(=O)[nH]c(SCc2ccc(Cl)cc2)n1 — lower, 0.25
- Cc1cc(=O)[nH]c(SCc2cn3c(C)cc(C)nc3n2)n1 — higher, 2.76
- CCOCCOC(=O)C1=C(C)NC2=C(C(=O)CCC2)C1c1ccc(O)c(OCC)c1 (stereo not given) — lower, -0.34
- O=C(Nc1cc(C(F)(F)F)cc(C(F)(F)F)c1)c1csc([N+](=O)[O-])c1 — higher, 1.87
- O=c1[nH]nc(Sc2ncc(Br)cc2[N+](=O)[O-])n1-c1ccc(Cl)cc1 — lower, -0.78
- Cc1ccc2c(c1)sc1ncc(NC(=O)c3ccc(C(C)(C)C)cc3)c(=O)n12 — lower, -1.01
- CCn1c2c(c(=O)[nH]c1=O)C(c1ccccc1OC)C1=C(N2)c2ccccc2C1=O (stereo not given) — higher, 2.33
- CCc1ccc(C2CC(=O)Nc3n[nH]c(-c4ccc(Cl)cc4)c32)cc1 (stereo not given) — lower, 0.45
- CC(C)(C)c1ccc(C(=O)Nc2cc(C#N)c3sc4ccccc4n3c2=O)cc1 — lower, -0.68
- O=C1C(=O)N(CCCN2CCOCC2)C(c2ccco2)/C1=C(\O)c1ccc(F)cc1 (stereo not given) — higher, 2.92
- O=C(O)C1CC(=O)N(Cc2ccccc2Cl)C1 (stereo not given) — lower, -1.02
- O=C1CC(N2CCN(c3cccc(Cl)c3)CC2)C(=O)N1c1cccc(Cl)c1 (stereo not given) — lower, 0.79
- CC(c1ccccc1)C1C(C#N)=C(N)Oc2n[nH]c(-c3ccccc3)c21 (stereo not given) — lower, -0.54
- Cc1cc(C)cc(N2CC(C)Cn3c2nc2c3c(=O)n(CC(=O)O)c(=O)n2C)c1 (stereo not given) — lower, -0.04
- Cc1ccc(C(=O)CSc2nnc(-c3ccccc3)n2C)cc1 — higher, 8.7
- Cc1cc(-c2ccccc2)n2nc(C)cc2n1 — lower, 0.05
- CCOC(=O)c1c(N)sc2c1CC(C)(C)OC2 — lower, -0.32
- CC1=CC(C)(C)N(C(=O)NC2CCCCC2)c2ccc(C)cc21 — lower, -5.39
- Cn1c(N2CCCCC2)nc2c1c(=O)n(Cc1ccc(Cl)cc1Cl)c(=O)n2C — lower, -1.04
- Cn1c(CSc2cccs2)nnc1SCc1c(Cl)cccc1Cl — lower, 0.02
- CC(=O)Nc1ccc(C(=O)CSc2nc3nc(C)cc(C)c3c(=O)[nH]2)cc1 — lower, -0.34
- O=C1/C(=C/c2ccc(Cl)cc2)CCC/C1=C\c1ccc(Cl)cc1 — lower, -1.13
- Cn1ccnc1SCC(=O)Nc1cccc2nsnc12 — lower, -4.69
- O=C(CN1C(=O)/C(=C/c2ccccc2Cl)N=C1c1ccccc1)c1ccccc1 — lower, 0.22
- CC1=N/C(=C/c2ccccc2O)C(=O)O1 — lower, 0.13
- CCOC(=O)Cn1c(Sc2nc3c(c(=O)n(C)c(=O)n3C)n2C)nc2ccccc21 — higher, 2.22
- O=C(O)CC1S/C(=N\N=C\c2ccco2)NC1=O (stereo not given) — lower, -0.87
- O=C(NCc1ccc2c(c1)OCO2)c1ccc(Cn2cc(Cl)cn2)cc1 — higher, 1.8
- CCOc1ccc(S(=O)(=O)Nc2ccncc2)c(C)c1C — lower, 0.59
- COc1cc(C)c(Cl)cc1S(=O)(=O)n1ccnc1 — lower, -0.35
- CSCC(CSC)OC(=O)NC(=O)c1c(Cl)cccc1Cl — lower, -0.86
- NC(=O)C1CCN(C(=O)C2CC(c3ccc(Cl)cc3)=NO2)CC1 (stereo not given) — lower, -1.13
- CCOC(=O)CSc1nc2cc(Cl)ccc2s1 — lower, 0.3
- N#Cc1sc(SCc2ccccc2)c2c1CC(c1ccccc1)CC2=O (stereo not given) — lower, 0.58
- CCCN1C(=O)C(O)(CC(=O)c2ccc(C(C)(C)C)cc2)c2ccccc21 (stereo not given) — lower, -0.52
- Cc1cc(N2C(=O)CC(C)(C)CC2=O)n(C)n1 — lower, -0.86
- CCOC(=O)c1c(N/N=C\c2ccccc2O)n[nH]c1C — lower, 1.01
- COc1ccccc1C1CCN(S(=O)(=O)c2ccc(Oc3c(Cl)cccc3[N+](=O)[O-])cc2)CC1 — lower, 1.46
- CCC(C)c1ccccc1OCC(O)CN1C(=O)NC(C)(C)C1=O (stereo not given) — lower, 0.96
- Oc1ccccc1-c1nc(/C=C/c2cccs2)no1 — higher, 2.56
- Fc1ccc(-n2nnnc2-c2cnc3ccc(Cl)cc3c2-c2ccccc2)cc1 — lower, 0.2
- Cc1ccc(-n2nnnc2-c2cnc3ccccc3c2C)cc1 — lower, -0.58

`CC(=O)C(Cc1ccc([N+](=O)[O-])cc1)(Cc1c(F)cccc1Cl)C(C)=O` was tested, and the z-score was 3.5 (active).
In the case of `Brc1ccccc1C1Nc2cccc3cccc(c23)N1`, the z-score is reported as 5.91 (active).
For `COc1cccc(C2Nc3cccc4cccc(c34)N2)c1OC`, the z-score was 3.14 (active).
In the case of `Cc1cc(=O)[nH]c(SCc2cn3cccnc3n2)n1`, the z-score is reported as 3.69 (active).
With `O=C(O)C1CC(=O)N(c2cccc(Cl)c2)C1` (stereo not given) the z-score was 8.4 (active).
For `CC1=CC(C)(C)N(S(=O)(=O)c2ccc(C)cc2)c2cc3c(cc21)OCO3`, the z-score was 3.26 (active).
`CN(C)c1ccc(/C=C2\CCC/C(=C\c3ccc(N(C)C)cc3Cl)C2=O)c(Cl)c1` was tested, and the z-score was 3.37 (active).
In the case of `CC1=N/C(=C/c2ccccc2Cl)C(=O)O1`, the z-score is reported as 3.5 (active).
In the case of `CCOc1ccc(S(=O)(=O)n2ccnc2)c2ccccc12`, the z-score is reported as 3.38 (active).
In the case of `CCC(C)c1ccc(O)c(/C=N/Nc2ccccc2)c1` (stereo not given), the z-score is reported as 6.05 (active).
In the case of `FC(F)(F)c1nc(-c2ccccc2)ncc1-c1nnnn1-c1ccccc1`, the z-score is reported as 3.06 (active).
